# Measured values taken from the supplement of paper PMC4166925.
# ± gives the standard deviation of the averaged measurements. In all, about 33,000 sequences were measured (“E-score (dimensionless, -0.5 to 0.5)”: median about -0.049, highest 2% from about 0.37 on). The sample as a whole holds a higher share of the highest values than the screen did.
# Tested on: T1, PmTbr T-box DNA-binding domain (GST fusion)
# T1 sequence: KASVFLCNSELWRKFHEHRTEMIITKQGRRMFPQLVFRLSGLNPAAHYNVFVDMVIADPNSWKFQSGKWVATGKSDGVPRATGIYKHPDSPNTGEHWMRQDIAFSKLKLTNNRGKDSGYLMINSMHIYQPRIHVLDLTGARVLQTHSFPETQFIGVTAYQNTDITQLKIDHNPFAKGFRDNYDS
# Assay: PBM E-score of 8-mer (E-score (dimensionless, -0.5 to 0.5)); Tbr is Tbrain of the sea star Patiria miniata (Pm) or the sea urchin Strongylocentrotus purpuratus (Sp); higher = stronger binding preference
# Conditions: the construct has about 5 more residues each side
# Summary of the method: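 Using the Universal PBM Analysis Suite, every ungapped 8-mer received an enrichment E-score averaged over duplicate arrays. Probe intensities came from double-stranded Universal Agilent oligonucleotide arrays incubated with 200 nM GST-fused Tbr T-box DNA-binding domain in PBS (pH 7.5). That protein was expressed in BL21 E. coli at 20 °C and purified by glutathione affinity chromatography.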
row,Sequence,PBM E-score of 8-mer
1,CGTGCTAC,0.185 ± 0.0064
2,GCACCTCA,0.35 ± 0.037
3,ACTATGCC,-0.0992 ± 0.096
4,CGCTTTCA,0.0848 ± 0.014
5,CCGACATC,-0.0298 ± 0.027
6,CCATACTC,0.0602 ± 0.026
7,ATCTACCG,-0.157 ± 0.067
8,ATTATCAG,-0.0355 ± 0.028
9,GCAACACA,0.311 ± 0.0054
10,TCACAACA,0.384 ± 0.00069
11,GATATCTA,-0.117 ± 0.025
12,CGCTCGGC,-0.148 ± 0.02
13,ATGTGTGA,0.4845 ± 0.00059
14,AACTTCGA,0.0686 ± 0.023
15,ACCTGGCA,0.288 ± 0.011
16,ACCTGGGG,0.0226 ± 0.0096
17,ATCCAGCA,-0.175 ± 0.032
18,CGTCGACA,0.26 ± 0.031
19,GTGTGCTA,0.3066 ± 0.0011
20,GCGCGACA,0.36 ± 0.023
21,GATCGCGC,0.289 ± 0.018
22,CGTGTGTC,0.204 ± 0.018
23,GAGGGTGC,0.389 ± 0.018
24,AAATGTGG,0.0797 ± 0.052
25,CACCTCTA,0.44129 ± 0.00038

row,Sequence,PBM E-score of 8-mer
1,AATCACAA,0.199 ± 0.0027
2,CCAGTGTC,0.0539 ± 0.05
3,ACACTCCG,0.3818 ± 0.0019
4,AGTGTCGC,0.415 ± 0.019
5,CTACCAGA,-0.1381 ± 0.0011
6,GCATCAAC,0.0651 ± 0.026
7,ACAAGCTA,-0.0967 ± 0.014
8,TAACACTA,0.382 ± 0.0057
9,CCACCTCC,0.305 ± 0.024
10,GGGTGCTA,0.4326 ± 0.0028
11,CGACACCG,0.273 ± 0.033
12,CAGTAAAC,-0.125 ± 0.0037
13,ATCACCAT,0.155 ± 0.014
14,AAGGTGCC,0.405 ± 0.0071
15,ACTTTTAC,-0.0251 ± 0.02
16,ACGGCCTC,-0.166 ± 0.071
17,CCAGGTAC,-0.105 ± 0.1
18,ACGTGTGC,0.174 ± 0.035
19,ACACTTCA,0.441 ± 0.017
20,ACACGTTG,0.374 ± 0.0049
21,AAAGGTGG,0.234 ± 0.084
22,ACGGTGTG,0.324 ± 0.012
23,ACGGCCAT,-0.105 ± 0.12
24,ATCGCGAC,0.26 ± 0.021
25,ATATGTTG,0.0196 ± 0.038

row,Sequence,PBM E-score of 8-mer
1,CACAGGTA,0.163 ± 0.029
2,ACACACCC,0.327 ± 0.015
3,ATTGTCGC,0.292 ± 0.024
4,ATGTGACA,0.4393 ± 0.0026
5,ATGTGTCC,0.0956 ± 0.026
6,CCGACACA,0.37 ± 0.028
7,AGTTGTTG,0.195 ± 0.0086
8,CTAGTAAG,-0.0596 ± 0.04
9,CGACCTGC,0.196 ± 0.043
10,AAACCTAA,-0.0751 ± 0.036
11,CTTCAATC,0.0436 ± 0.043
12,GGACTTGA,-0.145 ± 0.015
13,GTTGCGAA,0.389 ± 0.015
14,TTAGTAAA,-0.0101 ± 0.081
15,ACCGACTC,-0.012 ± 0.041
16,GTCGACAC,0.406 ± 0.013
17,GTAGCCCA,-0.311 ± 0.012
18,GATAACAC,0.4169 ± 0.0014
19,CGAAGCCG,0.155 ± 0.06
20,ACCTTATA,0.221 ± 0.084
21,TAGGTTAA,-0.216 ± 0.0052
22,CCTTGCGA,0.243 ± 0.012
23,GTTGTCGA,0.241 ± 0.021
24,AGGTGTAG,0.408 ± 0.0046
25,CTGTCGAA,0.125 ± 0.0096

row,Sequence,PBM E-score of 8-mer
1,ATGTGAGA,0.429 ± 0.0081
2,GTAGTCTA,-0.207 ± 0.03
3,CCGTCACA,0.325 ± 0.024
4,ACAACACT,0.37 ± 0.016
5,GGGGGTCA,-0.0111 ± 0.17
6,GGTGACAC,0.4691 ± 0.0035
7,GAGTGTGA,0.4754 ± 0.0017
8,AGAATCTA,0.151 ± 0.0012
9,AGTGTGTA,0.172 ± 0.073
10,CCACTTAC,0.201 ± 0.0076
11,CCTAAGTC,-0.0839 ± 0.0091
12,ATTATTCG,-0.0471 ± 0.044
13,CGATCTAG,0.025 ± 0.0082
14,GCAGGTAA,-0.0867 ± 0.05
15,GCCATTCA,0.104 ± 0.018
16,TGTGATAA,0.406 ± 0.046
17,CGTTCGCA,0.38 ± 0.037
18,ATGTCGAA,-0.0919 ± 0.073
19,AACACACT,0.229 ± 0.021
20,ACACATCA,0.299 ± 0.017
21,ACAAGTGA,0.277 ± 0.034
22,CACCTGGG,0.361 ± 0.029
23,ACTGCGAA,0.315 ± 0.012
24,GTAGTCGA,-0.0608 ± 0.0079
25,CAGTTTAA,-0.0321 ± 0.037

row,Sequence,PBM E-score of 8-mer
1,AATGTCAA,0.0345 ± 0.052
2,ATACTTGG,-0.174 ± 0.046
3,AGTGCCAC,0.287 ± 0.014
4,CGACTTCC,-0.183 ± 0.002
5,AGCGCTAA,0.362 ± 0.02
6,ATTCTTTG,-0.109 ± 0.048
7,CATCGCAG,0.0526 ± 0.063
8,GCCTACCA,0.015 ± 0.093
9,AGTGACTA,0.115 ± 0.011
10,GTGGGCCA,-0.191 ± 0.031
11,CAAGCACC,0.129 ± 0.016
12,TCGACACA,0.319 ± 0.016
13,AGAGCATC,-0.226 ± 0.1
14,GGTGGGCA,0.0512 ± 0.038
15,GGACACCC,0.242 ± 0.037
16,GGGTGTCA,0.472 ± 0.0071
17,AACGGGGT,-0.136 ± 0.084
18,AATCACAC,0.462 ± 0.0075
19,ACTGACAC,0.379 ± 0.012
20,ATCACTTC,0.293 ± 0.015
21,GATAGGCA,-0.121 ± 0.014
22,ATTGGGTC,-0.0189 ± 0.031
23,CTCGTCAC,0.3943 ± 0.0029
24,ATGCGTCA,0.161 ± 0.013
25,CTCCTAGC,0.0648 ± 0.041

row,Sequence,PBM E-score of 8-mer
1,CACACTCG,0.408 ± 0.011
2,AGGCGACG,0.268 ± 0.0026
3,GTAGAACA,-0.0515 ± 0.048
4,ACTCCACC,-0.0966 ± 0.022
5,CTACTCGA,-0.0985 ± 0.018
6,AGGTGCCA,0.4761 ± 0.0036
7,ACACTCCT,0.228 ± 0.019
8,CTAACACA,0.374 ± 0.035
9,TGGTGTAA,0.28 ± 0.011
10,ATGCCAGC,-0.0462 ± 0.0027
11,AAGATGGA,-0.228 ± 0.058
12,AGGTGCCC,0.0662 ± 0.046
13,CATACAGG,-0.17 ± 0.0088
14,GATACAGC,-0.197 ± 0.018
15,ACCACGTG,0.169 ± 0.053
16,ATCACCTA,0.392 ± 0.022
17,CCTGTTAA,0.185 ± 0.023
18,GCACCCGC,0.333 ± 0.012
19,CTGCGACA,0.172 ± 0.015
20,ACACGTTA,0.3709 ± 0.0015
21,CACAACAG,0.161 ± 0.033
22,GGTGTAAA,0.418 ± 0.0026
23,CCTAACAA,0.184 ± 0.055
24,CACCTGTC,0.4274 ± 0.0023
25,GGAGCATA,-0.0893 ± 0.017

row,Sequence,PBM E-score of 8-mer
1,AAGGAGGC,-0.181 ± 0.009
2,GTGTGTGA,0.41536 ± 0.00023
3,ACCAACGA,0.0332 ± 0.14
4,GCAAACCC,-0.0342 ± 0.058
5,TCTGAGAA,-0.135 ± 0.0068
6,CAAGTGTA,0.178 ± 0.035
7,TCGTGACA,0.358 ± 0.017
8,AGGGTGCG,0.356 ± 0.052
9,GCTTGGTA,-0.112 ± 0.032
10,AATTCTAA,-0.128 ± 0.086
11,GCTCGCAA,0.242 ± 0.015
12,AATGTCAT,-0.164 ± 0.033
13,CCGCTAGA,0.0332 ± 0.029
14,AGCGAATA,0.0489 ± 0.053
15,CACAGGTC,0.15 ± 0.028
16,CCACGCTA,-0.0567 ± 0.028
17,TCGTTTCA,0.145 ± 0.031
18,AGCGAAAA,0.0819 ± 0.093
19,GCTTGCGA,0.105 ± 0.024
20,CCCGACCA,-0.0729 ± 0.075
21,AGAACATG,-0.102 ± 0.0022
22,CTTCGCCC,-0.0791 ± 0.096
